31 compounds from ChEMBL document CHEMBL1961873, “Compounds: GSK PKIS; Assays: Nanosyn kinase panel” (2012) can be followed below.

“And” between values parts separate entries of the source, which are not always exact repeats. Identical values can stand only once.

Sequence of Tyrosine-protein kinase FRK (Homo sapiens) (P42685 whole entry): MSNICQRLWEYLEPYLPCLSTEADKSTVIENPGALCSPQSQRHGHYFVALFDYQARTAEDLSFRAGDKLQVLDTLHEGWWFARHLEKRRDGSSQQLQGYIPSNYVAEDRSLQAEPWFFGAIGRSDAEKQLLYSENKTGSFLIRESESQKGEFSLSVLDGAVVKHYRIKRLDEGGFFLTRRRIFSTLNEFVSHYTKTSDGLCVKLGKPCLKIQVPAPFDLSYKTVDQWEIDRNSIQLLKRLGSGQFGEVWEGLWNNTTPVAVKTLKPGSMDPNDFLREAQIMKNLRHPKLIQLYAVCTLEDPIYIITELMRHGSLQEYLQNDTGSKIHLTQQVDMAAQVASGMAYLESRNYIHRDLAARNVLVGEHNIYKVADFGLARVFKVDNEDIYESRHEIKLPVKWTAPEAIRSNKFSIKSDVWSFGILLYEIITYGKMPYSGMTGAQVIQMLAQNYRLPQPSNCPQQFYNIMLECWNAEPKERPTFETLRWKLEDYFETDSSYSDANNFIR

The target of one test is Platelet-derived growth factor receptor beta (Homo sapiens) (UniProt P09619). To be noted: at 1 µM.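 Also: each value is a mean percent inhibition.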
Sequence of Platelet-derived growth factor receptor beta (Homo sapiens) (P09619 whole entry): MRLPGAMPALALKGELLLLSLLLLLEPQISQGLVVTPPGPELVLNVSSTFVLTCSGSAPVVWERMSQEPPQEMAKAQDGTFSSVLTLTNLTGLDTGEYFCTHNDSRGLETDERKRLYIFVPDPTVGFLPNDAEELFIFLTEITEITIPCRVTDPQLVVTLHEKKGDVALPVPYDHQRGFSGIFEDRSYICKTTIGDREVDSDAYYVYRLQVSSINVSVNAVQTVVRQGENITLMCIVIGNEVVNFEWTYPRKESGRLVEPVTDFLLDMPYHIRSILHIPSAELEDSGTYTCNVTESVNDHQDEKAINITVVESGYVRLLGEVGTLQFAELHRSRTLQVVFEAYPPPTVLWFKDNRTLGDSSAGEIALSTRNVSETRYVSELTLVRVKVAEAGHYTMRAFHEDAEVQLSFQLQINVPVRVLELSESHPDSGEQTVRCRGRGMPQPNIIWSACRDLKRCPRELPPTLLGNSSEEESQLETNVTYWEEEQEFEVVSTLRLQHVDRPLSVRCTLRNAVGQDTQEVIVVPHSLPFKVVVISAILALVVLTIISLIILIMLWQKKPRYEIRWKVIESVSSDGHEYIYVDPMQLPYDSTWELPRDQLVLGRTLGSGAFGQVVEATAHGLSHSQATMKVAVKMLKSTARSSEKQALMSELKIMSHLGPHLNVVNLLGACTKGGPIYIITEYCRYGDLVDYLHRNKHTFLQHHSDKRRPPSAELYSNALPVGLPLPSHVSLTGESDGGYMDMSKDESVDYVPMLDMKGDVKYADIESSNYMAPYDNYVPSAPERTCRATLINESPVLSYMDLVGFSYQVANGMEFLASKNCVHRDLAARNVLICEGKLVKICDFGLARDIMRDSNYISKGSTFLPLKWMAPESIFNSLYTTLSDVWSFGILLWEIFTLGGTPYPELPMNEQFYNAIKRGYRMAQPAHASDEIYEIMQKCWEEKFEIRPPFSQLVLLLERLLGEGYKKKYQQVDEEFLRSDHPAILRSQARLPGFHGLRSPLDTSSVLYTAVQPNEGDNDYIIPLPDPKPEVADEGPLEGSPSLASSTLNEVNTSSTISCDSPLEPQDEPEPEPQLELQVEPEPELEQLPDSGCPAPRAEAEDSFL
In the case of `Cc1cc(O)cc(C)c1/C=C/c1cncc(C(=O)OC(C)(C)C)c1`, the inhibition worked out at 43.3%.
In the case of `CS(=O)(=O)Nc1ccc(-c2ccc3c(NC(=O)C4CC4)n[nH]c3c2)cc1`, the inhibition is 8.42%.
Still for that read-out and setting: the same measure for `COc1cc2c(cc1Nc1nc(Nc3cccc(F)c3C(N)=O)c3cc[nH]c3n1)N(C(=O)CN1CCN(C(C)C)CC1)CC2`: 5.17%.
`COC(=O)Nc1nc2cc(Oc3ccc(NC(=O)Nc4ccccc4)cc3)ccc2[nH]1`: the inhibition was 20.8%.
The same measure, in the same setting: for `COc1ccccc1-c1cc(/C=C2\C(=O)Nc3ncc(Br)cc32)cc(Br)c1O` the value was 11.6%; for `O=C(Nc1n[nH]c2nnc(-c3cccnc3)cc12)C1CC1`, 4.59%; for `CCOc1ccc2c(-c3ccnc(Nc4cc(OC)cc(C(F)(F)F)c4)n3)cnn2n1`, 29.3%.
For the compound `O=C(O[C@H]1CN[C@H](C#Cc2cc3ncnc(Nc4ccc(OCc5cccc(F)c5)c(Cl)c4)c3s2)C1)N1CCOCC1`, the inhibition stood at 5.35%.
The same measure, in the same setting: for `CC1=C(C(=O)Nc2ccc3[nH]ncc3c2)C(c2ccc(F)cc2)N=C(c2ccc(C(F)(F)F)nc2)N1` (configuration not stated) the value was 5.78%.
Still for that read-out and setting: the same measure for `Nc1nccc(-c2c(-c3ccc(F)cc3)ncn2C2CCNCC2)n1`: 32% and 25.6%.
Consider `COc1c(C(N)=O)cc(-c2ccc(Cl)cc2)cc1-c1ccc(S(N)(=O)=O)cc1`, for which the inhibition came to 1.5%.
Same read-out and setting: the same measure for `CCS(=O)(=O)c1ccc(OC)c(Nc2ncc(-c3cccc(F)c3)o2)c1`: 83.5%; for `Cc1c2ccc(N(C)c3ccnc(Nc4cccc(S(N)(=O)=O)c4)n3)cc2nn1C`: 79.2%.
`CN(C)CCNC(=O)Nc1ccc(N(C)c2ccnc(Nc3ccc(CS(C)(=O)=O)cc3)n2)cc1`: the inhibition was 66.8%.
The same measure, in the same setting: the same measure for `COc1ccc2ncn(-c3cc(O[C@H](C)c4ccccc4C(F)(F)F)c(C(N)=O)s3)c2c1`: 37.5%; for `Cc1nnc(-c2cccc(-c3ccc(C(=O)NCC4CC4)cc3)c2)o1`: 8.15%; for `CS(=O)(=O)Nc1ccc(-c2cc(-c3ccccc3)cc(C(N)=O)c2N)cc1`: 9.4%.
Same read-out and setting: for `CN1CCC(n2cnc(-c3ccc(F)cc3)c2-c2ccnc(NCCO)n2)CC1` the value was 20.7%; for `COC(=O)Nc1nc2ccc(Oc3ccc(NC(=O)Nc4cc(C(F)(F)F)ccc4F)cc3)cc2s1`, 55.9%.
The same measure, in the same setting: the same measure for `COc1ccc(Nc2ncc(-c3ccccc3)o2)cc1OC`: 68%; for `OCCCNc1nccc(-c2c(-c3ccc(F)cc3)nn3cc(C(F)(F)F)ccc23)n1`: 14.4%; for `Fc1cccc(COc2ccc(Nc3ncncc3C#Cc3ccccc3)cc2Cl)c1`: 8.55%.
On to `CS(=O)(=O)CCNCc1ccc(-c2ccc3ncnc(Nc4ccc(OCc5cccc(C(F)(F)F)c5)cc4)c3c2)o1`, for which the inhibition was determined as 13.6%.
As for `CS(=O)(=O)CCNCc1ccoc1-c1ccc2ncnc(Nc3ccc(OCc4ccccc4)cc3)c2c1`, the inhibition turned out to be 5.15%.
The same measure, in the same setting: for `N#Cc1cccc(Nc2ncc(-c3ccccc3)o2)c1` the value was 26.1%; for `N#Cc1ccc2c(-c3ccnc(NC4CC4)n3)c(-c3ccc(F)cc3)nn2c1`, 16.8%.
As to `Cc1ccc(-c2cc3c(NC(=O)C4CC4)ncnc3o2)cc1`, the inhibition was 24.5%.
On the same count and under the same terms, the same measure for `NS(=O)(=O)c1cccc(N/C=C2\C(=O)Nc3ccccc32)c1`: 22.3%; for `O=C(O[C@H]1CN[C@H](C#Cc2cc3ncnc(Nc4ccc5c(cnn5Cc5ccccc5)c4)c3s2)C1)N1CCOCC1`: 6.66%; for `Cc1cc(O)cc(C)c1/C=C/c1cncc(C(N)=O)c1`: 42%.
On the same count and under the same terms, for `CS(=O)(=O)CCNCc1ccc(-c2ccc3ncnc(Nc4ccc(OCc5ccccc5)cc4)c3c2)o1` the value was 4.72%.

Another test addresses Tyrosine-protein kinase FRK (Homo sapiens) (UniProt P42685). Conditions: at 0.1 µM.
On to `Cc1cc(O)cc(C)c1/C=C/c1cncc(C(=O)OC(C)(C)C)c1`, for which the inhibition is 3.51%.
Still for that read-out and setting: for `CS(=O)(=O)Nc1ccc(-c2ccc3c(NC(=O)C4CC4)n[nH]c3c2)cc1` the value was 1.21%; for `COc1cc2c(cc1Nc1nc(Nc3cccc(F)c3C(N)=O)c3cc[nH]c3n1)N(C(=O)CN1CCN(C(C)C)CC1)CC2`, 0.37%.
For the compound `COC(=O)Nc1nc2cc(Oc3ccc(NC(=O)Nc4ccccc4)cc3)ccc2[nH]1`, the inhibition was 1.73%.
For `COc1ccccc1-c1cc(/C=C2\C(=O)Nc3ncc(Br)cc32)cc(Br)c1O`, the inhibition was determined as 0.6%.
Turning to `O=C(Nc1n[nH]c2nnc(-c3cccnc3)cc12)C1CC1`, the inhibition was -0.62%.
On the same count and under the same terms, for `CCOc1ccc2c(-c3ccnc(Nc4cc(OC)cc(C(F)(F)F)c4)n3)cnn2n1` the value was -0.17%.
With `O=C(O[C@H]1CN[C@H](C#Cc2cc3ncnc(Nc4ccc(OCc5cccc(F)c5)c(Cl)c4)c3s2)C1)N1CCOCC1`, the inhibition was 3.74%.
Take `CC1=C(C(=O)Nc2ccc3[nH]ncc3c2)C(c2ccc(F)cc2)N=C(c2ccc(C(F)(F)F)nc2)N1` (configuration not stated): the inhibition was -0.24%.
Same read-out and setting: the same measure for `Nc1nccc(-c2c(-c3ccc(F)cc3)ncn2C2CCNCC2)n1`: 0.53% and 0.26%.
Consider `COc1c(C(N)=O)cc(-c2ccc(Cl)cc2)cc1-c1ccc(S(N)(=O)=O)cc1`, for which the inhibition was 2.55%.
The same measure, in the same setting: for `CCS(=O)(=O)c1ccc(OC)c(Nc2ncc(-c3cccc(F)c3)o2)c1` the value was 10.5%.
Still for that read-out and setting: the same measure for `Cc1c2ccc(N(C)c3ccnc(Nc4cccc(S(N)(=O)=O)c4)n3)cc2nn1C`: 10.4%; for `CN(C)CCNC(=O)Nc1ccc(N(C)c2ccnc(Nc3ccc(CS(C)(=O)=O)cc3)n2)cc1`: 0.22%.
On to `COc1ccc2ncn(-c3cc(O[C@H](C)c4ccccc4C(F)(F)F)c(C(N)=O)s3)c2c1`, for which the inhibition was -0.74%.
Still for that read-out and setting: the same measure for `Cc1nnc(-c2cccc(-c3ccc(C(=O)NCC4CC4)cc3)c2)o1`: 1.96%.
For the compound `CS(=O)(=O)Nc1ccc(-c2cc(-c3ccccc3)cc(C(N)=O)c2N)cc1`, the inhibition is -0.3%.
On the same count and under the same terms, the same measure for `CN1CCC(n2cnc(-c3ccc(F)cc3)c2-c2ccnc(NCCO)n2)CC1`: 0.17%; for `COC(=O)Nc1nc2ccc(Oc3ccc(NC(=O)Nc4cc(C(F)(F)F)ccc4F)cc3)cc2s1`: 0.62%; for `COc1ccc(Nc2ncc(-c3ccccc3)o2)cc1OC`: -0.09%.
On to `OCCCNc1nccc(-c2c(-c3ccc(F)cc3)nn3cc(C(F)(F)F)ccc23)n1`, for which the inhibition is 0.71%.
The same measure, in the same setting: for `Fc1cccc(COc2ccc(Nc3ncncc3C#Cc3ccccc3)cc2Cl)c1` the value was 1.23%.
Still for that read-out and setting: the same measure for `CS(=O)(=O)CCNCc1ccc(-c2ccc3ncnc(Nc4ccc(OCc5cccc(C(F)(F)F)c5)cc4)c3c2)o1`: 2.67%; for `CS(=O)(=O)CCNCc1ccoc1-c1ccc2ncnc(Nc3ccc(OCc4ccccc4)cc3)c2c1`: -0.85%.
Still for that read-out and setting: for `N#Cc1cccc(Nc2ncc(-c3ccccc3)o2)c1` the value was 0.92%.
As to `N#Cc1ccc2c(-c3ccnc(NC4CC4)n3)c(-c3ccc(F)cc3)nn2c1`, the inhibition stood at 1.44%.
The same measure, in the same setting: the same measure for `Cc1ccc(-c2cc3c(NC(=O)C4CC4)ncnc3o2)cc1`: 2.14%.
The same measure, in the same setting: the same measure for `NS(=O)(=O)c1cccc(N/C=C2\C(=O)Nc3ccccc32)c1`: 3.47%; for `O=C(O[C@H]1CN[C@H](C#Cc2cc3ncnc(Nc4ccc5c(cnn5Cc5ccccc5)c4)c3s2)C1)N1CCOCC1`: 0.07%; for `Cc1cc(O)cc(C)c1/C=C/c1cncc(C(N)=O)c1`: 2.65%.
On to `CS(=O)(=O)CCNCc1ccc(-c2ccc3ncnc(Nc4ccc(OCc5ccccc5)cc4)c3c2)o1`, for which the inhibition came to 0.38%.

A word on the inhibition: it is the drop in the measured response relative to a control, in per cent.
